PubChem BioAssay AID686979 (National Center for Advancing Translational Sciences (NCATS), 2013)
Among all 420,000 compounds or so, about 50,000 (12%) were called active. About 26% were inconclusive and are not listed. Many of the other results were omitted from the sample, so actives are more common in it than they were. Unmarked numbers belong to inactive results. Calls come from the whole dose curve; as a rule, active = well fitted inhibition curve with a large enough effect; inconclusive = small, poorly fitted or top-dose-only effect; inactive = flat fitted curve, though single readings scatter.

Experiment: qHTS for Inhibitors of human tyrosyl-DNA phosphodiesterase 1 (TDP1): qHTS in cells in presence of CPT; note: nearly all actives have a fitted effect of over 55% in size
Conditions: chicken DT40 Tdp1-/-;hTDP1 cells + 20 nM CPT, ATP luminescence, 48 h; series mostly up to 46.2 µM; activity change, negative = growth inhibition: at the top concentration
Outline: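 Chicken DT40 Tdp1-/- cells complemented with human TDP1, 400 cells/well, exposed to compounds plus 20 nM camptothecin for at least 48 h at 37 C; viability read as ATP content by CellTiter-Glo luminescence.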
% is set by controls: 0 for no effect and ±100 for the full control effect; potency is the fitted concentration of half-maximal effect.

In order of falling “activity change, negative = growth inhibition” value:
1. COc1ccc(C(=O)Nc2cc(C)ccc2NC(=O)COc2ccccc2)cc1  10.8%
2. O=S(=O)(Nc1ccccc1Br)c1cccs1  9.21%
3. COC(=O)[C@]12CCCCC=C1N(Cc1ccc3c(c1)OCO3)C(=O)[C@H](CC(=O)N1CCOCC1)C2  8.29%
4. CCCCOc1ccc(C(C)(O)CCN2CCOCC2)cc1 (centres undefined)  7.6%
5. CCOC(=O)C1CCN(Cc2ccc(-c3ccccc3)cc2)CC1  6.78%
6. CC1=C(C(=O)N(C)C)CC(CC(=O)NCCc2ccccn2)C(=O)N1CCC1=CCCCC1 (centres undefined)  5.55%
7. CN(C(=O)COC(=O)Cc1ccccc1[N+](=O)[O-])C1CCS(=O)(=O)C1 (centres undefined)  4.83%
8. CC(C)(C)NC(=O)COC(=O)c1cc(Cl)ccc1[N+](=O)[O-]  3.17%
9. O=C(Cc1c(O)c2ccccc2[nH]c1=O)NCc1ccccc1  1.16%
10. COc1ccc(/C(C)=N\NC(=O)c2ccc(-c3ccccc3)cc2)c(F)c1  1.06%
11. CC1CCCCC1NC(=O)Cn1c(=O)cnc2ccccc21 (centres undefined)  0.78%
12. Cc1cccn2c(=O)nc(SCC(=O)NCc3ccccc3Cl)nc12  -0.21%
13. O=S(=O)(c1ccc(Br)cc1)c1nnn2c1nc(NC1CCCCCC1)c1sccc12  -0.255%
14. CCNC(=O)CC1C(=O)N(c2ccc(F)cc2)C(=O)N1Cc1ccc(C)cc1 (centres undefined)  -0.743%
15. O=C(NC1(C(F)(F)F)NC(=O)N(Cc2cccnc2)C1=O)c1ccccc1Cl (centres undefined)  -1.49%
16. CCN(CC)C(=O)COc1coc(CN2CCN(Cc3ccccc3)CC2)cc1=O  -2.36%
17. CCC(C)N1CC(=O)N2Cc3[nH]c4ccccc4c3C[C@H]2C1=O (some centres undefined)  -2.41%
18. Cc1ccc(-c2noc(CSc3nnnn3-c3ccccc3)n2)cc1  -3.52%
19. CSc1ccc(CNCCN2CCOCC2)cc1  -4.96%
20. COC1=NC2=NCCN2C(OC)=N1  -6.99%
21. CCCOC(=O)Cc1c(O)c2ccccc2[nH]c1=O  -11.3%
22. Cc1cc(-c2n[nH]c(=S)n2-c2ccc(C)c(C)c2)no1  -11.6%
23. O=c1[nH]cnc2c1c(-c1ccccc1)cn2-c1ccc(F)cc1  -11.8%
24. O=C(NCCCO)/C(=C\C=C\c1ccccc1)NC(=O)c1ccccc1Cl  -12.1%
25. Nc1nc(CSc2nnnn2-c2ccccc2)nc(Nc2ccccc2)n1  -16%
26. COc1ccc(N=Nc2ccc(O)c(P(=O)(c3ccccc3)c3ccccc3)c2)cc1  -16.4%
27. COCCn1c(C)cc(C(=O)COC(=O)CNC(=O)c2ccco2)c1C  -17%
28. CC(Cc1cccs1)N(Cc1ccc(Cl)cc1)C(=O)c1ccncc1 (centres undefined)  -18.9%
29. CCOC(=O)C1CCN(C(=O)COc2cc(C)c(Br)c(C)c2)CC1  -20.6%
30. CCOP(=O)(OCC)C(Nc1ccc([N+](=O)[O-])cc1)c1ccc(Cl)cc1 (centres undefined)  -22%
31. CCOC(=O)C1CCN(c2ncnc3c2oc2ccc(Br)cc23)CC1  -22.5%
32. CC(C)CCNC(=O)c1[nH]c(C(F)(F)F)nc1-c1ccccc1  -24.5%
33. CC1=C(C(=O)N2CCOCC2)CC(CC(=O)NCCN2CCOCC2)C(=O)N1CCC1=CCCCC1 (centres undefined)  -24.6%
34. CCOC(=O)C1CCN(C(=O)CC2C(=O)N(Cc3ccccc3)C(C)c3nc4ccccc4n32)CC1 (centres undefined)  -26.1%
35. Cc1ccc(Nc2ncnc3c2cnn3C)c(C)c1  -27.3%
36. CCOC(=O)[C@]12CCC=C1N(Cc1ccco1)C(=O)[C@H](CC(=O)N1CCSCC1)C2  -27.5%
37. COc1ccc(C(=O)O/N=C(\N)c2ccccn2)cc1[N+](=O)[O-]  -27.8%
38. O=c1cc(CN2CCN(c3cccc(Cl)c3)CC2)c2cc3c(cc2o1)CCCC3  -28.5%
39. COCCN(C(=O)C(C)N1C(=O)c2ccccc2C1=O)c1c(N)n(CC(C)C)c(=O)[nH]c1=O (centres undefined)  -29.5%

In the case of CCOC(=O)C1CCN(c2ncnc3c2c(-c2ccccc2)cn3-c2cccc(C)c2)CC1, the Potency is reported as 18.4 µM (active).
In the case of CCOC(=O)C1CCN(c2ncnc3c2c(-c2ccccc2)cn3-c2ccc(C)cc2)CC1, the Potency is reported as 20.6 µM (active).
For CC(C)(C)c1ccc(CCC2OCC(CN3CCOCC3)O2)cc1 (centres undefined), the Potency was 20.6 µM (active).
With COc1ccc(C(=O)NN(C)c2nc(-c3ccccc3)cc(C)c2S(C)(=O)=O)cc1 the Potency was 16.4 µM (active).
With COC(=O)Cc1c(-c2[nH]c3ccccc3c2CC(=O)OC)[nH]c2ccccc12 the Potency was 20.6 µM (active).
For Cc1ccc(Nc2nc(CSc3nnnn3-c3ccccc3)cc(=O)[nH]2)cc1, the Potency was 23.1 µM (active).
For COC(=O)[C@@]12C[C@@H](CC(=O)N3CCC(c4ccccc4)CC3)C(=O)N(Cc3ccccc3)C1=CCC(C)(C)C2, the Potency was 18.4 µM (active).
With CCOC(=O)[C@]12CCCC=C1N(Cc1ccc(Cl)cc1Cl)C(=O)[C@H](CC(=O)N1CCCCC1)C2 the Potency was 20.6 µM (active).
With CCOC(=O)[C@]12CCCC=C1N(CCC1=CCCCC1)C(=O)[C@H](CC(=O)NCCCOC)C2 the Potency was 14.6 µM (active).
In the case of CCOC(=O)[C@]12CCCC=C1N(CCC1=CCCCC1)C(=O)[C@H](CC(=O)N1CCCCC1)C2, the Potency is reported as 7.31 µM (active).
